hNpr1 antagonist: blocks ANP-stimulated signaling of human Npr1 receptor; Potency, µM (top dose mostly 46.3 µM), hits mostly inhibitors; HEK293 hNpr1 GloSensor cGMP, ANP-stimulated luminescence; P16066; AID 1347048; 1.6% of 76,000 active; calls by dose curve; further: nearly all actives have a fitted effect of over 60% in size
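Compound pre-incubated 30 min at room temperature on GloSensor-loaded HEK293 cells stably carrying hNpr1 and the pGS-40F cGMP biosensor. Stimulation uses hNppA at 0.1 nM final; luminescence is taken at baseline and 20 min post-agonist.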
NIH3T3 tox: cytotoxic compounds in NIH 3T3 cells | Potency, µM (highest dose often 96.7 µM), actives largely listed as inhibitors | NIH 3T3 viability, CellTiter-Glo ATP luminescence, 48-72 h | 4.3% of 94,000 active | AID 1345082; further: nearly all actives have a fitted effect of over 55% in size
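Luminescent ATP readout (CellTiter-Glo, 10 min RT) after 48 or 72 hr compound exposure of NIH 3T3 cells seeded at 400 cells/well in 1536-well format; quantitative HTS.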
HEK293 tox: cytotoxic compounds in HEK 293 cells. HEK 293 viability, ATP luminescence (CellTiter-Glo), 48-72 h. 6.6% of 94,000 active. Potency, µM (series often up to 115 µM), usual class: inhibitors; further: nearly all actives have a fitted effect of over 60% in size
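ATP-coupled CellTiter-Glo luminescence served as viability read-out, recorded 10 min after reagent addition at room temperature. HEK 293 cells, 250 cells/well, had been incubated with pintool-transferred compound for 48 or 72 hr at 37 degree Celsius.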
FLuc inh: inhibitors of firefly (Photinus pyralis) luciferase | 2.5% of 76,000 active | P08659 | Potency, µM (titrated, usually from 115 µM), actives largely listed as inhibitors | purified P. pyralis luciferase, luminescence, biochemical | AID 1347043; further: nearly all actives have a fitted effect of over 65% in size
Target sequence (P08659 whole entry, looked up): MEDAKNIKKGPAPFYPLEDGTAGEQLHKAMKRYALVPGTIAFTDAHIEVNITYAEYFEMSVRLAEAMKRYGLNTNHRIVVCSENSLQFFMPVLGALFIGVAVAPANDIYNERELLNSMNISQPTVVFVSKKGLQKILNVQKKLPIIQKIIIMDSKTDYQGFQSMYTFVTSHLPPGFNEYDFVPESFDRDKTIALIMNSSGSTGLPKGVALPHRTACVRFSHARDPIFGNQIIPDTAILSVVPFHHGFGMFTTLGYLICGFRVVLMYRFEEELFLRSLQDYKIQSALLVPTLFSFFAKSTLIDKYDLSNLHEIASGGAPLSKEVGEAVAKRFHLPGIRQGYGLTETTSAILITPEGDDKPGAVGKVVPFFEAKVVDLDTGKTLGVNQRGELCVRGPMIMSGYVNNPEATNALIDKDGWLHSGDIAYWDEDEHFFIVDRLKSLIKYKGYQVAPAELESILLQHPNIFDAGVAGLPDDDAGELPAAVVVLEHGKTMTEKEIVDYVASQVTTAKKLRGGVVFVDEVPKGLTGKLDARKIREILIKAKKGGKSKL
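Luminescence read by CCD imager after adding enzyme (10nM final) to wells holding compound, titrated in qHTS. Substrates 10uM each D-luciferin and ATP; buffer 50mM Tris acetate pH 7.5, 10mM Mg acetate, Tween-20, BSA.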
Hits are given with their value; . = inactive; ? = inconclusive; / = no result given; ! = not confirmed by another sample. Compounds with a hit are over-represented: about 11% of the library has one in this group of screens. Unless noted, the call rests on the fitted dose curve; in most records, active means well fitted curve in the direction sought with a large enough effect; inconclusive means small, poorly fitted or top-dose-only effect, or another doubt; inactive means no such curve, though single readings can be large; an effect the other way counts as inactive or inconclusive.

SMILES	hNpr1 antagonist	NIH3T3 tox	HEK293 tox	FLuc inh
COc1ccc(-c2cc(C(=O)Nc3cccc(C(F)(F)F)c3)c3cnn(C)c3n2)cc1	/	?	35.5µM	/
O=C(N[C@@H]1CCOC[C@H]1OCc1cscn1)c1ccc(Cl)s1	.	.	.	.
Cc1nn(-c2ccc(F)cc2)c(C)c1[C@@H]1C=C[C@@H](NS(=O)(=O)c2cccs2)C1	.	?	?	.
COc1ccc(CN2C[C@H](O)C[C@H]2c2nc(-c3cccc(C)c3)no2)c2ccccc12	.	79.4µM	100µM	20µM
O=C(NC1CC1)c1ccc2nnc(-c3ccoc3)n2c1	/	.	.	/
COc1ccccc1-c1ccc(C(=O)N2CCC(NC(=O)N(C)C)CC2)cc1	/	.	.	/
CC(C)n1nc(OC(C)(C)C(=O)Nc2cccnc2)c2cc(CN3CCOCC3)ccc21	.	28µM	.	.
Cc1cc(C)n(CCC(=O)N2CC(Oc3cccc(-c4nc(-c5ccccc5)no4)c3)C2)n1	?	40µM	?	28µM
O=C(N[C@@H]1CN(Cc2cc(F)cc(F)c2)C[C@H]1CO)c1ccccc1	.	.	.	.
O=C(NC1CCCCC1)N1Cc2[nH]cnc2C[C@H]1c1nc(-c2ccccc2)no1	.	28µM	?	45µM
CCCc1nc(NCc2ccc(-c3noc(C)n3)cc2)c2cnn(C)c2n1	11µM	?	18µM	.
COc1cccc(S(=O)(=O)N2CCC3(CC2)N(c2ccccc2)C(=O)CS3=O)c1 (stereo unspecified)	/	.	.	/
O=C(Cc1ccc(N(Cc2ccccc2)C(=O)c2ccco2)cc1)Nc1ccccc1	.	?	35µM	?
CC1=C[C@@H](CN)[C@H](C(C)C)C[C@H]1Cc1nc2ccccc2[nH]1	.	?	?	.
Cc1nc2c(c(N3CCCC(COc4cccc(F)c4)C3)n1)CCNCC2 (stereo unspecified)	.	?	22.4µM	.
COc1cccc(CN2CCC3(CC2)OC(=O)N(Cc2ccccc2)C3(C)c2ccccc2)c1 (stereo unspecified)	.	?	?	.
O=C(c1ccc2ncccc2c1)N1CCCN(c2cc(-c3ccc(Cl)cc3)[nH]n2)CC1	?	?	35µM	.
Cn1ncc2c(C(=O)N3CCN(Cc4ccccc4)CC3)cc(-c3ccccc3C(F)(F)F)nc21	/	?	45µM	/
CC(C(=O)N1CCCN(c2cc(-c3ccc(Cl)cc3)[nH]n2)CC1)c1ccccc1 (stereo unspecified)	?	35µM	40µM	?
COc1ccc(S(=O)(=O)Nc2ccc(C)n(CC(=O)N(C)Cc3ccco3)c2=O)cc1	.	.	32µM	.
CNC(=O)c1cc(C)nc2onc(C3CCCN(C(=O)C4CCCC4)C3)c12 (stereo unspecified)	/	.	.	/
Cn1ccc2c(C(=O)NCCc3ccccn3)nc(-c3cccc(N4CCOCC4)c3)cc21	.	?	?	.
O=C(Nc1cccc(C(F)(F)F)c1)O[C@@H]1CO[C@H]2[C@@H]1OC[C@@H]2n1cc(-c2ccccn2)nn1	?	?	35µM	.
Cc1nn(-c2ccccc2)c2c1C(C)N(C1CCN(C(=O)c3ccc(F)cc3)C1)C2=O (stereo unspecified)	/	?	45µM	/
COc1cccc(CNC(=O)c2cc(-c3ccc(F)cc3)nc3c2cnn3C)c1	/	?	28µM	/
SMILES	hNpr1 antagonist	NIH3T3 tox	HEK293 tox	FLuc inh
CSCCNC(=O)C1CCCN(c2nccc(Nc3ccccc3F)n2)C1 (stereo unspecified)	/	25µM	?	/
O=C(NCc1cccnc1Oc1ccc(F)cc1F)c1cc(C2CC2)[nH]n1	.	?	8.91µM	.
O=C(Cc1cccc(F)c1)N1CCC(n2cc(-c3nc(-c4ccccc4)no3)nn2)CC1	.	.	.	.
N#Cc1cccnc1-c1ccc(C(=O)N2CCC(NC(=O)NC3CCCC3)CC2)cc1	/	.	.	/
O=C1CC2(CCN([S+](=O)([O-])c3cccc(C(F)(F)F)c3)CC2)Oc2ccccc21	.	?	?	.
Cc1ccc(-c2cc(N3CCCN(C(=O)C(C)Oc4ccccc4)CC3)n[nH]2)cc1C (stereo unspecified)	.	?	?	.
Cn1ncc2c(C(=O)NC3CCCCCC3)cc(C(C)(C)C)nc21	/	?	35.5µM	/
CCCCCNC(=O)C1CCCN1C(=O)c1cccc(-c2cccc(OC)c2)c1 (stereo unspecified)	/	?	100µM	/
O=C1[C@@H]2C[C@@H](CN2C2COC2)Oc2ccccc2N1Cc1ccc(OC(F)(F)F)cc1	.	?	100µM	.
O=C(c1cc2n(n1)CC(c1ccc(Cl)cc1)OC2)N1CCCCC1 (stereo unspecified)	.	39.8µM	?	.
CN1CCCCC(CC(=O)N2CCN(c3ccc(F)cc3)CC2)C1=O (stereo unspecified)	/	.	.	/
Cc1nn(C)c(C)c1CCN(C)C(=O)CCC1CCN(C(=O)c2ccccc2F)CC1	.	.	.	.
CNC(=O)c1ccc2nc(-c3ccccn3)oc2c1	/	.	.	/
CCn1cc(-c2ccc(C)cc2)cc1C(=O)NCCN1CCOCC1	.	.	?	.
Cc1ccc(-c2ccccc2CN2CCN(C(=O)N(C)C)CC2)cc1Cl	/	?	32µM	/
Fc1cccc(-c2cnc([C@@H]3COCCN3Cc3ccccc3)[nH]2)c1	.	?	?	.
CNC(=O)[C@@H](CC(C)C)N1CCC[C@H]1C(=O)N1CCN(C)CC1	.	.	.	.
COCCNC(=O)c1ccc2c(c1)C1(CCN(C)C1)CN2Cc1csc(C)n1 (stereo unspecified)	.	?	.	.
COc1ccccc1-c1ccc(C(=O)N2CCC(C(=O)NCc3ccc(C(F)(F)F)cc3)CC2)cc1	/	?	35µM	/
Cc1noc(-c2ccc3c(c2)OCO3)c1C(=O)NC(C)CCc1ccccc1 (stereo unspecified)	.	?	45µM	.
Cc1nc(-c2ccc(Cl)cc2)n(Cc2ccc(F)cc2F)c(=O)c1CCO	.	?	35µM	.
C[S+](=O)([O-])CCn1ncc2cc(OCc3cccc(-c4cccc(F)c4)c3)ccc21	40µM	?	?	?
CC(NC(=O)c1cc(-c2ccccc2C(F)(F)F)nc2c1cnn2C)C(C)(C)C (stereo unspecified)	/	?	45µM	/
CCC1Oc2ccc(NC(=O)C3CCCC3)cc2CN(Cc2ccccc2Cl)C1=O (stereo unspecified)	.	?	79µM	.
S=C(NC1CCCCC1)N[C@H]1CO[C@H]2[C@@H]1OC[C@@H]2n1cc(-c2ccccn2)nn1	?	?	89µM	.
SMILES	hNpr1 antagonist	NIH3T3 tox	HEK293 tox	FLuc inh
COc1cccc(-c2cccc(C(=O)N3CCN(C(=O)c4ccc(F)cc4)CC3)c2)c1	/	?	28µM	/
COc1ccccc1-c1cc(C(=O)Nc2ccc(F)cc2)c2cnn(C)c2n1	/	.	?	/
Cc1noc(-c2ccc3c(c2)OCO3)c1C(=O)N1CCC(Cc2ccc(F)cc2)CC1	?	35µM	28µM	.
COc1cc2c(cc1OC)C(CNC(=O)Cc1ccccc1)N(C(=O)Nc1ccccc1F)CC2 (stereo unspecified)	.	.	.	.
COc1cccc(-c2nc(-c3c(C)noc3C)cc3c2cc(C)n3C)c1OC	.	25.1µM	?	.
COCCCNC(=O)c1ccc2nnc(-c3ccccc3OC)n2c1	/	.	.	/
COc1cc(C)c(-c2nc(Cn3cccn3)c(C)o2)cc1C	.	.	?	.
